In the library only some 3.4% were active in any assay of this set; here they are far more common.
ADAM17 inh: ADAM17 inhibitors, primary screen, biochemical, QFRET; inhibition, % at 6.95 µM; recombinant ADAM17, EDANS/DABCYL FRET peptide cleavage; Disintegrin and metalloproteinase domain-containing protein 17 (Homo sapiens), P78536; AID 720648, 2013; 0.83% of 370,000 active;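 active means inhibition above the mean of compounds lying between control limits plus 3 SD, set per campaign, cut at about 8.5% in these data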
PLC-beta3 inh: human PLC-beta3 inhibitors, primary screen, biochemical, fluorescence; Purified PLC-beta3, fluorogenic substrate; inhibition, % at 12.2 µM; 0.18% of 370,000 active; in the data active means inhibition above about 11%
HGIII-sPLA2 inh: human group III sPLA2 inhibitors, primary screen, biochemical, QFRET, BODIPY PC-A2 liposome substrate | Group 3 secretory phospholipase A2 (Homo sapiens), Q9NZ20 | QFRET BODIPY PC-A2 liposome hydrolysis, fluorescence | inhibition, % at 12.2 µM | 0.56% of 370,000 active | AID 743126, 2013;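 active means inhibition above mean plus 3 SD of compounds lying within the high and low control bounds, cut at about 19% in these data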
ADAM10 inh: human ADAM10 inhibitors, primary screen, biochemical, QFRET, HTS | Disintegrin and metalloproteinase domain-containing protein 10 (Homo sapiens), O14672 | recombinant ADAM10, EDANS/DABCYL FRET peptide cleavage, 3 h | inhibition, % at 7 µM | 0.62% of 370,000 active;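 active means inhibition above a per-campaign cutoff equal to the mean of compounds falling between control-based bounds plus 3 SD, cut at about 20% in these data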
Target sequence (O14672 214-748 limits assumed): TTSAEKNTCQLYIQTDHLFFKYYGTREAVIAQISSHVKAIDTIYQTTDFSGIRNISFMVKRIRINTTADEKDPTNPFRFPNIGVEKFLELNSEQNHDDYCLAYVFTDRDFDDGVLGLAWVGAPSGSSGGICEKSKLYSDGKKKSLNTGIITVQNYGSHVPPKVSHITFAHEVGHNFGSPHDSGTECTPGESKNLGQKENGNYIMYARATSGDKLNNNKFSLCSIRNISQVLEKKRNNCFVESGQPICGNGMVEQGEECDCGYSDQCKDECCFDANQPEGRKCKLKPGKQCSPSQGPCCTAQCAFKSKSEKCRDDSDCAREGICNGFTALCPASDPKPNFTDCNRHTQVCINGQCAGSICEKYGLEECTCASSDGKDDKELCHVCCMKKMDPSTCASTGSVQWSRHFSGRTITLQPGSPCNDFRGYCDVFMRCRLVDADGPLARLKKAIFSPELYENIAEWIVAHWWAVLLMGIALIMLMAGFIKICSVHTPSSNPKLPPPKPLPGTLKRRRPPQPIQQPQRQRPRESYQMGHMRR
proKLK7 act: proKLK7 zymogen activators, primary screen, biochemical, fluorescence intensity; purified proKLK7, EDANS-DABCYL substrate fluorescence; 100% is mature enzyme control, 0% vehicle; activation, % at 7 µM; Kallikrein-7 (Homo sapiens), P49862; 0.9% of 370,000 active;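 active means activation above the mean of all tested compounds plus 3 SD, computed per campaign excluding outliers beyond control limits, cut at about 13% in these data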
PLC-gamma1 inh: PLC-gamma1 enzyme inhibitors, primary screen, biochemical, fluorescence, purified enzyme; 1-phosphatidylinositol 4,5-bisphosphate phosphodiesterase gamma-1 (Homo sapiens), P19174; fluorogenic substrate; inhibition, % at 12.2 µM; 0.84% of 370,000 active; in the data active means inhibition above about 9.5%
hGIII sPLA2 conf: human group III sPLA2 inhibitors, confirmation, biochemical, QFRET, triplicate | shares compounds with HGIII-sPLA2 inh | recombinant hGIII-sPLA2, BODIPY PC-A2 QFRET fluorescence | inhibition, % at 12.2 µM | 34% of 2,000 active | AID 743280, 2014;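 active means mean inhibition across triplicates above the hit cutoff set in the earlier primary screen, cut at about 19% in these data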
BODIPY interf: 535nm fluorescence optical interference, confirmation, artefact control for HGIII-sPLA2 inhibitor project, biochemical, QFRET; shares compounds with HGIII-sPLA2 inh; BODIPY FL product fluorescence interference; inhibition, % at 12.2 µM; 8.5% of 2,000 active;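 active means average inhibition above the solvent-only control mean plus 3 SD, cut at about 6% in these data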
535nm interf DR: 535nm fluorescence optical interference, dose response, artefact control for HGIII-sPLA2 inhibitor project, biochemical, QFRET. IC50, µM. AID 743455, 2014. BODIPY FL product fluorescence interference, cell-free. shares compounds with HGIII-sPLA2 inh. 240 tested, under 10 active;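 active means IC50 at or below 10 µM; inactive means IC50 above 10 µM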
Each line names hits and unclear results; the compound was inactive in the other large screens (follow-up assays come after a bar, where shown).

O=C(NC(=S)NNC(=O)c1ccccc1O)c1ccc([N+](=O)[O-])cc1	HGIII-sPLA2 inh 39 | hGIII sPLA2 conf 29 | BODIPY interf inactive | 535nm interf DR inactive
COC(=O)c1cc2c(c3c4cc(OC)ccc4n(C(=O)c4ccccc4)c13)C(=O)N(C1CCCCC1)C2	none
CCC(C)CNC(=O)c1oc(=O)c2ccccc2c1-c1ccc(C)cc1 (configuration not stated)	none
CCOC(=O)C1=C(C)NC2=C(C(=O)CCC2)C1c1cccs1 (configuration not stated)	none
CCN(CC)c1ccc(/C=N/NC(=O)c2nnn(-c3nonc3N)c2C(C)C)c(O)c1	HGIII-sPLA2 inh 23.8 | hGIII sPLA2 conf 45.9 | BODIPY interf 7.6
CN(C1=C(N2CCOCC2)C(=O)c2ccccc2C1=O)c1ccccc1	HGIII-sPLA2 inh 25 | hGIII sPLA2 conf 44 | BODIPY interf inactive | 535nm interf DR inactive
Cc1ccc(C)c(N2CCN(S(=O)(=O)c3c(C)noc3/C=C/N(C)C)CC2)c1	HGIII-sPLA2 inh 22.6 | hGIII sPLA2 conf 28.9 | BODIPY interf inactive | 535nm interf DR inactive
COc1ccccc1NC(=S)NNC(=O)c1cc(C)nn1C	HGIII-sPLA2 inh 19.3 | hGIII sPLA2 conf 21.6 | BODIPY interf inactive
COC(=O)C1CN(Cc2cn(Cc3ccc(Cl)cc3)nn2)CCS(=O)(=O)N1Cc1ccccc1 (configuration not stated)	none
O=C(NCCN1CCOCC1)c1cc(Sc2ccccc2Cl)nc2ccccc12	HGIII-sPLA2 inh 19.2 | hGIII sPLA2 conf inactive | BODIPY interf inactive
O=C(CN1CCN(S(=O)(=O)c2ccc(F)cc2)CC1)Nc1ccccc1C(=O)NC1CC1	none
CCS(=O)(=O)Nc1ccc2c(c1)C(=O)N(C)[C@@H]1CC[C@H](CC(=O)OC)O[C@H]1CO2	none
N#Cc1cccc(NC(=O)OCCN2C(=O)CCC23CCC(c2ccccc2)CC3)c1 (configuration not stated)	none
O=C(COC(=O)c1cc(=O)c2ccccc2o1)Nc1ccc2ccccc2c1	HGIII-sPLA2 inh 22 | hGIII sPLA2 conf inactive | BODIPY interf inactive
CCCNC(=S)Nc1ccc(CC(=O)OC)cc1	HGIII-sPLA2 inh 24.3 | hGIII sPLA2 conf inactive | BODIPY interf inactive
COC(=O)[C@H]1C[C@@]2(C)c3ccccc3N(S(=O)(=O)c3ccccc3)[C@H]2N1	none
COC(=O)[C@H](Cc1ccccc1)N(Cc1cn(Cc2ccccc2)nn1)S(=O)(=O)c1ccccc1Br	none
O=C(NCCN1CCOCC1)c1cc(Sc2ccc(F)cc2F)nc2ccccc12	none
CCN1CCCCC(NC(=O)Cc2ccccc2)C1=O (configuration not stated)	none
CCOC(=O)c1sc(NC(=S)NC(=O)C2CC2)cc1C	HGIII-sPLA2 inh 21.2 | hGIII sPLA2 conf inactive | BODIPY interf inactive
Fc1ccc(-c2n[nH]c(=S)n2N=Cc2ccc(-c3ccccc3)cc2)cc1	none
Cc1cccc2sc(=S)[nH]c12	HGIII-sPLA2 inh 24.5 | hGIII sPLA2 conf 20.4 | BODIPY interf inactive
Cc1cc(C(=O)O[C@H]2CCC[C@]3(C(=O)N(Cc4ccccc4)c4ccccc43)[C@H]2NC(=O)CCc2ccccc2)no1	none
O=C(CSCc1ccccc1)NNC(=S)Nc1cccc(Cl)c1Cl	HGIII-sPLA2 inh 38.0 | hGIII sPLA2 conf 35.1 | BODIPY interf inactive | 535nm interf DR inactive
O=C(CSCc1ccccc1Br)NNC(=S)NCc1ccco1	HGIII-sPLA2 inh 40 | hGIII sPLA2 conf 48 | BODIPY interf 8.8
c1cncc(CNc2nc(-c3cccnc3)nc3ccccc23)c1	none
C=CCN(Cc1ccc(OC)cc1OC)C(C#Cc1ccccc1)c1ccccc1 (configuration not stated)	none (no result: proKLK7 act)
COc1cccc(-n2c(SCc3cc(=O)oc4cc(O)c(O)cc34)nc3ccccc3c2=O)c1	HGIII-sPLA2 inh 19.9 | hGIII sPLA2 conf inactive | BODIPY interf inactive
CCC(NC(=O)CCCN1C(=O)COc2ccc(C)cc21)c1ccccc1 (configuration not stated)	none
COCCNC(=S)Nc1ccc2nc(N3CCCC3)cc(C)c2c1	none
O=C(NNC(=O)c1ccccc1O)c1ccc(Cl)c(S(=O)(=O)N2CCCCC2)c1	HGIII-sPLA2 inh 20 | hGIII sPLA2 conf inactive | BODIPY interf inactive
N#C/C(=C\c1ccc2c(c1)OCCO2)C(=O)NC1CCCCC1	HGIII-sPLA2 inh 24.1 | hGIII sPLA2 conf inactive | BODIPY interf inactive
O=C(COC(=O)/C=C/c1ccc(Cl)cc1)Nc1ccc2c(c1)OCCO2	HGIII-sPLA2 inh 22.4 | hGIII sPLA2 conf inactive | BODIPY interf inactive
O=c1c([N+](=O)[O-])c(Cl)c2ccccc2n1Cc1ccccc1	none (no result: proKLK7 act)
Cc1ccc(C(=O)NC(=S)NNC(=O)c2ccccc2O)cc1	HGIII-sPLA2 inh 32 | hGIII sPLA2 conf 37 | BODIPY interf inactive | 535nm interf DR inactive
Cc1cccc(NC(=S)NNC(=O)c2ccc3c(c2)OCO3)c1	HGIII-sPLA2 inh 22.9 | hGIII sPLA2 conf 42.9 | BODIPY interf inactive | 535nm interf DR inactive
COc1ccc(COC[C@H](C)N2C[C@@H](C)[C@H](CN(C)S(=O)(=O)c3ccc(F)cc3)OCCCC[C@H](C)Oc3ccc(NC(=O)Nc4ccccc4)cc3C2=O)cc1	none (no result: proKLK7 act)
CSCCCNc1nc(C)nc2c1nnn2Cc1ccccc1	none
O=C1CN(C(=O)c2cc([N+](=O)[O-])ccc2Cl)C(c2ccccc2)c2cc(F)ccc2N1 (configuration not stated)	HGIII-sPLA2 inh 30.6 | hGIII sPLA2 conf inactive | BODIPY interf inactive
C=CCN1C(=O)[C@H](CC(=O)NCCCC)[C@@]2(C(=O)OCC)CCCC=C12	none
CCN(CCCCCN(C)C)Cc1cc2ccccc2o1	HGIII-sPLA2 inh 20.8 | hGIII sPLA2 conf inactive | BODIPY interf inactive
CSc1nnc2c(n1)C[C@H](c1ccccc1)[C@@H](C)[C@@H](C(=O)N1CCCC1)C2	none
CC(C)c1ccc(NC2CCCN(C(=O)CCc3cn[nH]c3)C2)cc1 (configuration not stated)	none
COC(=O)C1=C(C)NC2=C(C(=O)CC(C)(C)C2)C1c1cnn(C)c1C (configuration not stated)	HGIII-sPLA2 inh 20.9 | hGIII sPLA2 conf inactive | BODIPY interf inactive
COC(=O)[C@]12C[C@H](CC(=O)NCC34CC5CC(CC(C5)C3)C4)C(=O)N(Cc3cccc4ccccc34)C1=C[C@H](COCc1ccccc1)O[C@@H]2C	none

Bioassay records deposited in PubChem by The Scripps Research Institute Molecular Screening Center.
